# In PMC4336329 (PLoS ONE, 2015):
# About 14,000 (4.5%) of roughly 310,000 compounds showed an effect of 50% or more. The effect is printed as a negative number. For the sample, strong results were picked, then their nearest neighbours and some compounds at random.
# Molecular target: human ether-à-go-go-related gene (hERG) potassium channel (human, UniProt Q12809)
# Assay: primary screen, population patch clamp on CHO cells stably expressing hERG; higher = less effect of the substance
# 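Note: peak tail current of the secondary pulse compared with the same well before compound.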
# Sequence of human ether-à-go-go-related gene (hERG) potassium channel (Q12809 whole entry, looked up): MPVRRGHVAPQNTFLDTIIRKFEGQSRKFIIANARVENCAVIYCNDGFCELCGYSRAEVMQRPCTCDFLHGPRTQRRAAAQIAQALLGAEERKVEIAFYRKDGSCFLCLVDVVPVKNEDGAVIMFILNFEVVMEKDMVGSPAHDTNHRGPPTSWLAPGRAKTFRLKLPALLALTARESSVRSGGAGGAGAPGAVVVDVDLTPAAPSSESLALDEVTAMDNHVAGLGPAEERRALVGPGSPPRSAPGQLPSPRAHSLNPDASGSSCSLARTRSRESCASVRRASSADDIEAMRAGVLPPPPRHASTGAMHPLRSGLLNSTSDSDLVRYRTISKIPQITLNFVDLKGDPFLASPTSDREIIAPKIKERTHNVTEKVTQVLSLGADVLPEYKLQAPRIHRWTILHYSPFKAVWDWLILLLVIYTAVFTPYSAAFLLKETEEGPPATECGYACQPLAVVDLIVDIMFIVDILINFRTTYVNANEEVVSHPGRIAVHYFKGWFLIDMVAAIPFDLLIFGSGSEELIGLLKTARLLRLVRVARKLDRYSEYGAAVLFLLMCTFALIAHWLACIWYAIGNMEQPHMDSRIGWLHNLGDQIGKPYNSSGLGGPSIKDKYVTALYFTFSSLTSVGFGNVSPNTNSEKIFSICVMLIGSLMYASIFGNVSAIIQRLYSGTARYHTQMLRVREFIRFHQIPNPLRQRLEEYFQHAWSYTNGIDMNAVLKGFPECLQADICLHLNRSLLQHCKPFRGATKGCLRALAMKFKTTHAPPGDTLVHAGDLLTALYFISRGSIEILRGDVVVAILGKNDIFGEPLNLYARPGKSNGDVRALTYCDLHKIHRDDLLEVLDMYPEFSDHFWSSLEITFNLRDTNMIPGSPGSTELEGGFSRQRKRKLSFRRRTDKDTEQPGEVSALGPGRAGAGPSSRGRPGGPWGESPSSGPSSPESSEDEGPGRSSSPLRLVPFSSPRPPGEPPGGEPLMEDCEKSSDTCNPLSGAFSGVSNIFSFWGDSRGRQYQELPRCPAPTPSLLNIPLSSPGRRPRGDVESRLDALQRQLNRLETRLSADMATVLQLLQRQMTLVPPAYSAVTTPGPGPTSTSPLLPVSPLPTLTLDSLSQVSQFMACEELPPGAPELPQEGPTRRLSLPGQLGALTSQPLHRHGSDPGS
row,SMILES,"hERG current change (%, negative = inhibition) at 10uM [%]"
1,COc1cc(C(=O)NC2CCN(Cc3ccccc3)CC2)cc(Cl)c1OC,-44.3
2,O=C(NCCCN1CCOCC1)C1Nc2ccc(OC(F)(F)F)cc2C2C=CCC12 (centres unmarked),-18.9
3,Cn1cnc(S(=O)(=O)N2CCN(c3cccc(C(F)(F)F)c3)CC2)c1,7.43
4,CCOc1ccc(C(=O)Nc2ccccc2CC)cc1[N+](=O)[O-],-21.9
5,Cc1cccc(NC(=O)Nc2ccc(S(N)(=O)=O)cc2)c1,13.4
6,COc1cccc(NC(=O)C(Cc2ccccc2)n2cccc2)c1 (centres unmarked),-17
7,COc1ccc([C@@H]2C[C@@H](c3ccccc3)Oc3c(C)ccc(C(C)C)c32)cc1,13.3
8,CC(=O)NS(=O)(=O)c1ccc(N/C(N)=N/c2nc(C)cc(C)n2)cc1,13.3
9,CC(O)CNc1nc2ccccc2n1-c1ncnc2sc3c(c12)CCC3 (centres unmarked),-55.5
10,O=C(Cn1c2ccccc2c2nc3n(c(=O)c21)CCS3)Nc1ccccc1C(F)(F)F,15.1
11,CCOC(=O)C1(CC2CCCCO2)CCN(Cc2cn[nH]c2-c2cccc(F)c2)CC1 (centres unmarked),-53.9
12,COc1ccc2cc(CN(CC3CCCO3)S(=O)(=O)c3ccc(C(C)=O)cc3)c(=O)[nH]c2c1 (centres unmarked),-11.4
13,CCN(CC(=O)Nc1c(F)cccc1F)C(=O)C1CCC1,-13.8
14,Cc1cc(C)c(C(=O)/C=C/c2ccc(C(C)C)cc2)c(=O)[nH]1,10
15,COc1ccc(C(=O)NCC(=O)NCC(=O)OCc2ccc(Cl)cc2)cc1,-6.07
16,Cc1csc(NC(=O)CSc2nnc(CCNC(=O)c3cccs3)n2C)n1,8.1
17,C=CCn1c(-c2cccs2)nc2ccccc21,3.12
18,O=C(c1cccn2c(=O)c3ccccc3nc12)N1CCN(c2ccccn2)CC1,-53
19,Cc1cc(OCC(=O)NC(C)(C)C)ccc1Cl,7.04
20,NC(=O)C(=O)N/N=C/c1c[nH]c2ccc(Br)cc12,12.7
21,Cc1ccc(C(C(=O)NC2CCCCC2)N(Cc2cccnc2)C(=O)C2COc3ccccc3O2)o1 (centres unmarked),-59.7
22,COCC1CCCN(Cc2nc(Cc3ccccc3)no2)C1 (centres unmarked),11.6
23,CC(C)(C)NC(=O)CN(Cc1cccs1)C(=O)C1COc2ccccc2O1 (centres unmarked),-14.7
24,COc1ccc(OC)c(/C=C(\C)C(=O)c2c(C)cc(C)[nH]c2=O)c1,7.34

row,SMILES,"hERG current change (%, negative = inhibition) at 10uM [%]"
1,Cc1cccc(CSCc2ccc(C(=O)NC3CCCC3)o2)c1,-55.5
2,COc1cccc(/C=C2/C(=O)NN(c3ccc(C)c(C)c3)C2=O)c1,-3.01
3,O=[N+]([O-])c1ccc(Cl)cc1CN1CCCCCC1,-3.36
4,CCN(CC)S(=O)(=O)c1ccc(Cl)c(C(=O)NC2CCN(Cc3ccccc3)CC2)c1.Cl,-28.8
5,CCOC(=O)C1(Cc2cccc(F)c2)CCN(CC(O)CO)CC1 (centres unmarked),14.5
6,COc1ccc(-c2cc(C)no2)cc1S(=O)(=O)NCCCN1CCCCCC1,-17.4
7,COc1ccccc1OCC(=O)[O-].[Na+],4.6
8,O=C1C2C3C=CC(C3)C2C(=O)N1Nc1ccc([N+](=O)[O-])cc1[N+](=O)[O-] (centres unmarked),3.34
9,Cc1ccc(C(=O)N2CCCC(CCC(=O)N3CCN(c4ccccn4)CC3)C2)cc1 (centres unmarked),-9.9
10,O=C(CCC(=O)N1CCOc2ccccc21)NC1CCCCCC1,-20.8
11,CCN1C(=O)c2ccccc2Sc2ccc(C(=O)NCCN3CCOCC3)cc21,-5.49
12,CC(=O)Nc1ccc(S(=O)(=O)Nc2nc3ccccc3nc2Nc2cccc(S(N)(=O)=O)c2)cc1,10.3
13,Cc1cc(=O)n(C)c(=O)n1CCCCCOc1cccc([N+](=O)[O-])c1,-57.9
14,Cc1ccc(NC(=S)N/N=C2\CC(C)(C)Oc3ccc(O)cc32)cc1,12
15,CCOC(=O)C1(CC2CCCCO2)CCN(Cc2nc3ccccc3[nH]2)CC1 (centres unmarked),-19.5
16,CCN(CC)CCCN=Cc1c(-c2ccccc2)[nH]n(-c2nc3ccccc3s2)c1=O,-78.2
17,Cc1ccc2nc3c(cc(C(=O)NCCc4ccccc4)c(=N)n3CCCN3CCOCC3)c(=O)n2c1,-80.6
18,Cc1cccc(C)c1N(CC(O)Cn1c2ccccc2c2ccccc21)S(C)(=O)=O (centres unmarked),18.6
19,COc1ccc(-c2nc(CN3CCC(C(=O)NC4CCN(Cc5ccccc5)CC4)CC3)c(C)o2)cc1OC,1.67
20,O=C(NCc1ccncc1)C1CCN(S(=O)(=O)Cc2ccccc2)CC1,-10.4
21,CCCNC(=O)C1(CC2CC(c3ccccc3)=NO2)CCN(C(=O)CCCCCBr)CC1 (centres unmarked),-50
22,CCCCCC1CC(CC(=O)Nc2nncs2)C(=O)O1 (centres unmarked),-8.91
23,Cc1cccc(OCCNc2ccc([N+](=O)[O-])cn2)c1,-21.3
